# Laboratory results: ChEMBL document CHEMBL3988442, “University of Dundee, Small-Polar-MMV Screening Library” (2021)
# How the values were obtained:
# [1] = target: T1, Aspartate--tRNA(Asp/Asn) ligase (Mycobacterium tuberculosis (strain ATCC 25618 / H37Rv)) (UniProt P9WFW3); assay: Assay for Asp RNA synthetase-1 from Mycobacterium tuberculosis; assay type: functional; design: scale not given: direction of the effect not stated beside the values; settings: 30 µM; also: in the data most compounds retested in dose-response had high values
# T1 sequence (whole entry): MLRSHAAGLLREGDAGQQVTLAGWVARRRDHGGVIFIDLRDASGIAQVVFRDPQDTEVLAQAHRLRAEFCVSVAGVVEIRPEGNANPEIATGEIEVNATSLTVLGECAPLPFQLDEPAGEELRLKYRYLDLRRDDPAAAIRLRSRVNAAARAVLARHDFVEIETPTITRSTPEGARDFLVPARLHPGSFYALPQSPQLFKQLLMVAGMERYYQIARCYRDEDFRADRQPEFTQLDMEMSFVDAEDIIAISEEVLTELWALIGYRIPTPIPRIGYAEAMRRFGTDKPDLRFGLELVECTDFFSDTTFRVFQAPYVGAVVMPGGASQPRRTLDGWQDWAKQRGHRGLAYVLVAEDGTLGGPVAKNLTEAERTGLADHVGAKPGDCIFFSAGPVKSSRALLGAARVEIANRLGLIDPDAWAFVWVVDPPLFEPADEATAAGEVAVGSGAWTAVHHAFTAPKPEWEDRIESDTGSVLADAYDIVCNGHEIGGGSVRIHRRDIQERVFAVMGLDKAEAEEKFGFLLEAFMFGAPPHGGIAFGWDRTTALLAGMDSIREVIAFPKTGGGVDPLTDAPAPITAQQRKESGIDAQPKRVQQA
# [2] = target: Shiga toxin 2 (Escherichia coli O157:H7) (UniProt P09385+P09386); assay: E. coli 0.157:H7 Shiga Toxin SOP - stx2 screening assay; assay type: functional; design: scale not given: direction of the effect not stated beside the values; settings: 30 µM
SMILES,Percent Effect [1] [%],Percent Effect [2] [%]
COc1ccc(C(CO)NC(=O)Nc2cccc(C#N)c2)cc1 (centres undefined),3.45,-32.6
Cc1cccc(CN2CCC3(CCN(c4ccccn4)C3)C2=O)c1 (centres undefined),0.319,-2.5
O=C(Cc1cccs1)NC1CCN(c2cccc(F)c2)CC1,2.33,-14.1
CC(=O)c1cn(CCC(=O)NCCC(=O)O)c2ccccc12,-4.27,-25.1
O=C(CC1CCCC1)NCCn1ccc(-c2ccncc2)n1,7.45,3.58
CCc1nc(N)sc1C(=O)N1CCCC(CCc2ccccc2C)C1 (centres undefined),6.53,-7.07
CCOCC1CN(Cc2cnn(C)c2)Cc2nn(C)cc21 (centres undefined),-3.19,-11.8
NC(=O)C1CCN(Cn2nc(-c3ccccc3)oc2=O)CC1,9.54,-53.5
c1ccc(-n2ncc(CNC3CCc4ncnn4C3)n2)cc1 (centres undefined),1.39,-16.9
CCOCCN1CCN(Cc2nc(C3CC3)no2)CC1CC (centres undefined),-4.28,9.42
CS(=O)(=O)NC1CCCN(C(=O)NCc2cccnc2)C1 (centres undefined),-0.548,26.7
CCCN1CCCn2nc(CNC(=O)CCc3scnc3C)cc2C1,-0.334,3.64
Fc1ccc(-c2nnc(CN3CCCC3Cn3cncn3)o2)cc1 (centres undefined),-1.49,-12.6
CCc1ncnc2c1CCN(C(=O)Cc1ccccn1)CC2,-1.97,-18.4
CCO[C@H]1CO[C@@]2(CCCN(S(=O)(=O)c3ccccc3)C2)C1,4.62,-21.7
O=C(NCC1CC1)[C@H]1CC[C@@H]2[C@@H](CCN2Cc2ccoc2)O1,-5.12,0.319
Cc1nn(C)c(Cl)c1C1CCCN1C(=O)c1ccc2c(c1)OCO2 (centres undefined),-0.434,12
CCOc1ccc2[nH]c(=O)c(CN3CCC(O)CC3)cc2c1,-6.3,-8.86
Cc1nn(CC(C)C)c(N(C)C)c1CNCc1cccnc1N(C)C,0.161,24.5
CCN1C(=O)C2(CCOCC2)c2cc(NC(=O)c3ccco3)ccc21,-3.45,-26.8
CN(C)C(=O)c1ccc2c(c1)N(C)C(CC(=O)NC(C)(C)CO)CO2 (centres undefined),1.87,-25.6
O=C(Nc1ccc(CCN2CCC(O)CC2)cc1)C1CCOCC1,-1.86,-38.6
COc1ccc(CN2CC[C@H](NC(C)=O)[C@@H](O)CC2)c(OC)c1,3.53,-14.9
O=C(NCCN1CCC(c2cccs2)CC1)Nc1cccs1,-7.93,-125
COc1ccc(NC(=O)NC(C)c2nc[nH]n2)cc1 (centres undefined),-1.71,5.29
c1ncn(CC2CN(CC3CCCC3)CCO2)n1 (centres undefined),2.9,-0.78

SMILES,Percent Effect [1] [%],Percent Effect [2] [%]
NC(=O)C1(c2cnccn2)CCCN1Cc1cc2ccccc2o1 (centres undefined),3.17,11.4
CC(C)n1c(=O)nc2n1C(=O)N(c1ccccc1)C2,2.04,0.0543
O=C(CN1CCCC(O)C1)NC(=O)NCc1cccs1 (centres undefined),-0.0898,-13.2
c1coc(-c2nnc(CN3CCCC(CN4CCCCCC4)C3)o2)c1 (centres undefined),2.88,-14.6
CCN1C(=O)C(C)(C)c2cc(NC(=O)c3ccco3)ccc21,10.8,-25.1
CC(CNC(=O)Nc1cn[nH]c1)N1CCOCC1 (centres undefined),1.82,26.9
O=C(c1ccno1)N1CC[C@@H]2O[C@@H](COCCN3CCCC3)CC[C@@H]21,-0.779,-4.5
Cc1ccc(-n2nnc(C(=O)NS(C)(=O)=O)c2C2CC2)cc1,0.379,-7.97
O=C(CCc1nccs1)N1CCN(c2ccc(Br)cn2)CC1,3.92,23.4
Cc1cnc2c(S(=O)(=O)NCC3CCS(=O)(=O)C3)cccc2c1 (centres undefined),3.04,-5.77
CC(Cn1ccnc1)NC(=O)NCCc1ccc2c(c1)OCCO2 (centres undefined),-0.516,2.84
c1cnn(CC2CN(c3ncnc4sccc34)CCO2)c1 (centres undefined),2.38,-6.78
CNc1cncc(C2CCCN2Cc2c[nH]cn2)n1 (centres undefined),7.49,7.95
COc1ccccc1S(=O)(=O)N1CCC(Oc2cccnn2)CC1,-2.24,-12.5
O=C(Cn1c(=O)nc2n1C(=O)N(c1ccccc1)C2)Nc1ccccc1,-4,16.3
CS(=O)(=O)NCc1cnc2n1CCN(Cc1ccsc1)CC2,-2.39,-23.6
CCN1CCN(CC(C)(O)c2cccc(C(F)(F)F)c2)CC1 (centres undefined),3.38,6.41
O=C(c1ccncc1)N1CCC(O)(Cn2ccc3ccncc32)CC1,-0.194,-14.9
Cc1c(C)n(Cc2ccncc2)c2nc3c(c(N)c12)CCCCC3,4.67,-41.4
NC(=O)c1ccc2c(c1)nc1n2CCN(Cc2ccco2)C1,6.41,-31.5
O=C(CSc1ccc(F)c(F)c1)NS(=O)(=O)c1ccc2c(c1)OCCO2,3.35,10.6
CCc1ncc2c(n1)CN(CC(=O)NCCOc1ccccc1)CC2,2.89,23.5
Cc1cnn(C2CCCN(C(=O)c3cc(C)sc3C)C2)c1 (centres undefined),-4.82,-24.8
O=C(Cc1ccc2c(c1)OCCO2)N1CCCC(n2cccn2)C1 (centres undefined),-1.07,10.8
CCOc1cc(C)nc(N2CCN(C(=O)c3ccc[nH]3)CC2)n1,-0.0874,29.4
Cc1csc(C2CCCN(C(=O)c3cnc4n[nH]c(C)c4c3)C2)n1 (centres undefined),0.533,21.9
